Six1-Eya2 inh – qHTS Assay for Inhibitors of the Six1/Eya2 Interaction | Homeobox protein SIX1 (Homo sapiens) + Protein phosphatase EYA2 (Homo sapiens), … | AlphaScreen GST-Six1/His-Eya2 binding, biochemical; stronger effect = lower value | activity change, % (test concentration not listed) | actives 0.56% (n = 360,000) | AID 651725, 2012
Target sequence (O00167 whole entry, looked up): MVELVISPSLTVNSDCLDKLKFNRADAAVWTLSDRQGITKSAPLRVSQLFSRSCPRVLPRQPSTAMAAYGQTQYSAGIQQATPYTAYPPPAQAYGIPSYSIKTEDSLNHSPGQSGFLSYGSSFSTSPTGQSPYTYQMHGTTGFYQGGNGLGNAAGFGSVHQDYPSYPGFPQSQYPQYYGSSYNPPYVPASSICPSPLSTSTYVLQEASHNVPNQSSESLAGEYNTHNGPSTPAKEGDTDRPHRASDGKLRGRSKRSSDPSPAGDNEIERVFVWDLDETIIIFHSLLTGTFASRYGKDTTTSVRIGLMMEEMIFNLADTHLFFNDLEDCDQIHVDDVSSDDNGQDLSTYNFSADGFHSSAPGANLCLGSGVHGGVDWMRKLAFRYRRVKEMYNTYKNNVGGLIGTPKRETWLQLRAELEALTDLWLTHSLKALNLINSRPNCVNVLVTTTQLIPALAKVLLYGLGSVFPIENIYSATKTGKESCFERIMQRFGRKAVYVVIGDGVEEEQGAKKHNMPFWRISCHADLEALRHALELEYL
Target sequence (Q15475 whole entry, looked up): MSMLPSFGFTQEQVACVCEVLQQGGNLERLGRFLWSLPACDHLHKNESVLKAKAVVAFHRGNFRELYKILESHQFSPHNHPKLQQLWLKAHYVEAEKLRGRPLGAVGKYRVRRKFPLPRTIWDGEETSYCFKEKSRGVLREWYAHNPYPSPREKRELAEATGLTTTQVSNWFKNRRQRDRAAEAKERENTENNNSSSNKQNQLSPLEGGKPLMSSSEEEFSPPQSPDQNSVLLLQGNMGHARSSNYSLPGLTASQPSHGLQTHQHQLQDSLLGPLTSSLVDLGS
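AlphaScreen luminescence read after one hour at 37 °C in darkness. Pin-transferred compounds met GST-Six1 and His-Eya2 protein (5X stock 250 nM/500 nM) plus glutathione donor and Ni-chelate acceptor beads (5X, 50 ug/mL).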
CtBP-E1A inh – qHTS Assay for Inhibitors of the CtBP/E1A Interaction; CtBP / adenovirus E1A interaction (AlphaScreen); AlphaScreen GST-E1A/His-CtBP binding, 1536-well; stronger effect = lower value; activity change, % (concentration not given with the values); actives 0.49% (n = 340,000)
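In 5 uL wells, 23 nL compound meets equimolar GST-E1A and His-CtBP (5X stock 125 nM each) for 2 h, 37 °C. Beads (5X, 50 ug/mL) then 1 h, 37 °C, dark.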
pAkt inh – HTS Assay for Inhibitors of Akt Phophorylation: Primary Screen; activity change, % for hits at 50 µM; Neuro2A IGF-stimulated pAkt S473 HTRF, 20 min; stronger effect = lower value; actives 0.32% (n = 360,000); in the data active = activity change below about -80%; inconclusive = mostly about -51% to -80%
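Neuro2A cells in DMEM with 0.5% FBS, overnight at 37 deg C, given compound at single 50 µM final, then IGF (6 nM final) for 20 min at 37 deg C. Lysed; phospho-Akt Ser473 by HTRF after 24 h, 665/615 ratio.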
CCT modulator – High-Throughput Screening for Modulators of Cytosolic Chaperonin Activity; purified chaperonin ATPase assay, HTRF ADP detection, 30 min; activity change, % (concentration not given with the values), hits read low; actives 0.3% (n = 360,000); AID 651819, 2012; in the data active = activity change below about -30%
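TRiC at 40 or 20 nM final (batch-dependent) in 30 mM Tris pH 7.4, 100 mM KCl, 5 mM MgCl2, 1 mM DTT, with compound at single 76 uM and 10 uM ATP, 30 min at 37 deg C. ADP detected by HTRF Transcreener, 665/615 ratio.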
Active calls of the source: *; i = inactive; ? = inconclusive; · = not tested or not shown. This is a sample that favours compounds with a hit; in the whole collection about 1.2% have one here. Cut-off read from the data, not from the text of the source, unless noted: active = activity change below about -65%; inconclusive = mostly about -30% to -63%; inactive = weaker than that. % is set by controls: 0 for no effect and ±100 for the full control effect.

SMILES	Six1-Eya2 inh	CtBP-E1A inh	pAkt inh	CCT modulator
O=C(COc1cccc(F)c1)Nc1nc(-c2cccnc2)cs1	3	·	i	0
CCSC1=N/C(=C/c2ccsc2)C(=O)N1c1ccccc1	29	29	i	-2
CCc1nnc(SCC(=O)N2CCCc3ccccc32)nc1CC	-2	5	i	-1
Cc1ccc(CNC(=O)COC(=O)c2ccc(S(=O)(=O)N(C)C)cc2)cc1	-4	4	i	0
O=C(CNc1ccc2ccccc2c1)N/N=C/c1ccc(OC(=O)/C=C/c2ccco2)cc1	?	-67*	i	4
C[C@@H]1CN([C@@H](C)CO)C(=O)c2cc(NC(=O)c3ccncc3)ccc2O[C@@H](C)CCCCO[C@@H]1CN(C)C(=O)Cc1ccccc1	-5	7	i	-1
C=C1CC[C@@H]2[C@](C)(CCC[C@@]2(C)/C=C/[C@@H](O)C(C)(C)O)[C@H]1CC(=O)NCCS(=O)(=O)O	2	8	i	1
O=c1[nH]c(N/N=C\c2ccc(F)cc2)nc2ccccc12	-1	-13	i	-2
COc1ccc(C(CNC(=O)c2cccc(S(=O)(=O)Nc3ccccc3OC)c2)N2CCCC2)cc1 (stereo not given)	2	-9	i	-51*
O=C(COc1ccc2ccccc2c1)NCC(=O)N/N=C/c1ccco1	0	2	i	-3
C=C(C)Cn1c(CCNC(=O)CCC)nc2ccccc21	-1	0	-104%*	-1
O=C(CN1C(=O)NC2(CCCCC2)C1=O)N1CCN(S(=O)(=O)/C=C/c2ccccc2)CC1	9	-11	i	-2
Cc1ccc(S(=O)(=O)c2ccc(Cl)cc2)cc1S(N)(=O)=O	-1	-2	i	-71*
O=C(CCN1C(=O)c2ccccc2C1=O)NC1=NCCS1	-3	-1	-112%*	3
O=C(O)CNC(=O)CC1S/C(=N/N=C2\CSC(=O)N2)NC1=O (stereo not given)	-93*	·	i	0
CC(=O)N/N=C/c1cc(C(C)C)cc(/C=N/NC(C)=O)c1O	-74*	-84*	i	1
COc1cccc(/C=N/NC(=O)CSCC(=O)Nc2ccccc2)c1O	-70*	-85*	i	0
O=C(Oc1ccc2c(c1)OCC2=O)c1ccc(Cl)cc1	-66*	-14	i	-9
Nc1ncnc2c1ncn2Cc1ccccc1	5	·	i	-3
Cc1cccc(-n2c(O)c(C=NCCCN3CCOCC3)c3ccccc3c2=O)c1	0	-1	-121%*	-2
NC(=O)c1ccc(C(F)(F)F)n(Cc2cccc(Cl)c2)c1=O	2	2	i	1
COc1cccc(/C=N/Nc2ncnc3scc(-c4ccccc4)c23)c1O	-93*	-5	i	3
O=C(CN1C(=O)c2ccccc2C1=O)Nc1cccc(S(=O)(=O)Nc2ccccc2Cl)c1	-68*	-68*	i	-3
Cn1cnc(S(=O)(=O)Nc2ccc(OC(F)(F)F)cc2)c1	-2	-6	i	-1
COC(=O)c1ccc(NC(=O)CN2C(=O)CC(C)S(=O)(=O)c3ccccc32)cc1 (stereo not given)	1	2	i	0
SMILES	Six1-Eya2 inh	CtBP-E1A inh	pAkt inh	CCT modulator
O=C(/C=C/c1ccco1)Oc1cc(Br)cc(/C=N/NC(=O)c2ccccc2O)c1	-88*	-92*	i	-1
Clc1ccc(CN2CCN(c3ncccn3)CC2)c(Cl)c1	2	15	i	1
O=C(Nc1ccc(OCc2ccccc2)cc1)c1cccc([N+](=O)[O-])c1	5	-2	i	-46*
Cc1ccc(C)c(CNS(=O)(=O)c2ccc3c(c2)C(C)(C)C(=O)N3C)c1	6	·	i	-34*
CCN(CC)C(=O)c1sc2nc(-c3ccncc3)[nH]c(=O)c2c1C	0	5	i	1
CC(C(=O)NC1C(=O)N2C(C(=O)O)=C(CSc3nnnn3C)CSC12)n1cc(Cl)cn1 (stereo not given)	-1	6	i	0
Cc1cc(N2CCOCC2)nc(NCc2ccccc2)n1	-2	8	i	-4
CC(=O)c1c(C)nc(-c2ccc(Cl)cc2)nc1NC(=O)C(C)C	6	3	i	-74*
Cc1cc(O)c(C=O)c2c1C(=O)Oc1c(CO)c(O)c3c(c1O2)C(O)OC3=O (stereo not given)	-80*	-4	i	0
O=C1CSC(=S)N1Nc1ccccc1	2	-5	i	-34*
O=C(COC(=O)C(O)c1ccccc1)c1ccc2c(c1)OCCO2 (stereo not given)	11	0	i	-39*
CCNC(=O)NC(=O)C(C)Sc1nc2cc(C(=O)OC)ccc2c(=O)n1-c1ccccc1 (stereo not given)	4	10	-122%*	-4
CN[C@H]1C[C@H]2c3[nH]c4ccc(-c5ccc(OC)cc5)cc4c3CCN2C(=O)[C@H]1[C@H](C)O	?	-18	i	-1
NC(=O)c1cc(N2C(=O)C=CC2=O)ccc1Cl	-9	4	i	1
O=C(Cn1nc(Cc2ccncc2)c2ccccc2c1=O)N1CCc2ccccc2C1	-19	-68*	i	-1
Cc1ccnc(Nc2nc(-c3c(C)nc4sccn34)cs2)c1	-68*	-78*	·	-2
CCN(CC)c1ccc(/C=N/NC(=O)CNC(=O)C2COc3ccccc3O2)c(O)c1 (stereo not given)	-70*	?	i	1
CC(=O)c1ccc(N=Cc2c(O)n(-c3cc(Cl)ccc3N3CCOCC3)c(=O)c3ccccc23)cc1	-7	-10	-120%*	0
COC(=O)c1c(-c2ccc(OC)cc2)sc2ccc(-c3ccc4c(c3)OCO4)cc12	3	1	i	-73*
CCOC(=O)Cc1c(C)nc2c(-c3ccccc3)c(-c3ccccc3)[nH]n2c1=O	-75*	?	i	-3
Cc1ccc(C)c(NC(=O)NNC(=O)c2cc3occc3[nH]2)c1	1	·	i	-3
Cc1c(C)n2c(SCC(=O)NCc3ccc4c(c3)OCO4)nnc2[nH]c1=O	5	0	i	-2
CCc1ccccc1NC(=O)C1C(c2ccccc2)C1(Cl)Cl (stereo not given)	9	3	-107%*	1
O=C(CP(=O)(c1ccccc1)c1ccccc1)Nn1cnnc1	13	3	i	-53*
CC(C)Cc1nnc(NC(=O)CSc2nc(=O)cc(N)n2-c2ccccc2)s1	-3	4	-114%*	0
SMILES	Six1-Eya2 inh	CtBP-E1A inh	pAkt inh	CCT modulator
CCN(C[C@H]1N[C@@](C)(C(=O)OC)[C@H]2C(=O)N(Cc3ccccc3)C(=O)[C@@H]12)C(=O)c1ccc(C)cc1	5	5	i	0
CNC(=O)c1nnn(Cc2ccccc2)c1NC(=O)C(F)(F)F	9	11	i	-2
COC(=O)c1cc(Br)ccc1NC(=O)Nc1ccc(C)cc1	1	-1	-115%*	0
CCOC(=O)c1nnn(-c2ccc([N+](=O)[O-])cc2[N+](=O)[O-])c1C	-6	-66*	i	1
COc1cccc(/C=N\NC(=O)Cn2nnc3ccccc32)c1O	-93*	-93*	i	-3
C=CCn1c(CNc2ccccc2)nnc1SCC(=O)N/N=C/c1ccccc1O	-72*	?	i	0
COc1cccc(C(NC(C)=O)c2nc(-c3csc4ccccc34)cs2)c1 (stereo not given)	-11	-7	i	-1
